ssDAF-12 act – activators of S. stercoralis DAF-12 nuclear receptor. activation, % at 6.8 µM. HEK293 ssDAF-12/GRIP1 lit1-tk-luc reporter, luminescence; % of 3 µM dafachronic acid response. 1% of 370,000 active;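 active means activation above the mean over all tested compounds plus 3 SD, cut at about 0.9% in these data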;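 further: 0% = DMSO-only wells and 100% = 3 µM delta7-dafachronic acid wells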
SMARCA2 act – SMARCA2 function activation, primary screen. 1% of 370,000 active. MG213 cells, MMTV-luciferase reporter, dexamethasone, overnight. activation, % at 9.1 µM; in the data active means activation above about 7.8%;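 further: 0% = vehicle wells and 100% = reference activator wells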
DAX1 inh-1 – DAX1 (NR0B1) inhibition, primary screen. HEK293T StAR-luciferase reporter, SF-1/DAX-1 repression relief. inhibition, % at 6.8 µM. 1.1% of 370,000 active;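 active means inhibition above the mean over all tested compounds plus 3 SD, cut at about 3.6% in these data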;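 further: 0% = DAX-1 cells with DMSO and 100% = cells lacking DAX-1 with DMSO; higher inhibition means more luminescence from relief of DAX-1 repression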
DAX1 inh-2 – inhibitors of human orphan nuclear receptor DAX1 (NR0B1). 0.99% of 340,000 active. inhibition, % at 6.75 µM. HEK293 Gal4-DAX1 luciferase reporter, luminescence. AID 504766;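 active means inhibition above the mean over all tested compounds plus 3 SD, cut at about 4.2% in these data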;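 further: 0% = DAX1-transfected cells with DMSO and 100% = empty-vector control cells with DMSO; inhibition shows as a rise in luminescence from relieved DAX1 repression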
Target sequence (P51843 207-470 limits assumed): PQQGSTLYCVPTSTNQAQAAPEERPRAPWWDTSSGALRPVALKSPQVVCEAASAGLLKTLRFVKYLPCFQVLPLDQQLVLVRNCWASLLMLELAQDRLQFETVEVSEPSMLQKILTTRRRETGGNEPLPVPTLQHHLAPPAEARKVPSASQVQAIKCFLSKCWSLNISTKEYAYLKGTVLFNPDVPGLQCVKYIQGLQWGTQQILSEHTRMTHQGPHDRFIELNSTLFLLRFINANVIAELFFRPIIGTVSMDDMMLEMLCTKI
hcDAF12 agonist – activates DAF-12 receptor from parasite H. contortus | HEK293 hcDAF-12 lit1-tk-luc reporter, luminescence; 0% DMSO, 100% Δ7-dafachronic acid | activation, % at 6.8 µM | 1.4% of 370,000 active | AID 652067;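 active means activation above the mean of all tested compounds plus 3 SD, cut at about 5.5% in these data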;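 further: 100% = response to 3 µM Δ7-dafachronic acid high control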
hgDAF12 agonist – agonists of H. glycines DAF-12 nuclear receptor. activation, % at 6.8 µM. AID 687014. 1.8% of 370,000 active. HEK293 GAL4-hgDAF12 UAS-luciferase reporter, agonist luminescence; normalized to butyrate control;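 active means activation above a cutoff set at the mean of all screened compounds plus 3 SD, cut at about 10% in these data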;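 further: 0% = DMSO wells and 100% = sodium butyrate wells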
SMARCA2 conf – confirmation of SMARCA2 (BRM) function activators. shares compounds with SMARCA2 act. MG213 cells, MMTV-luciferase with dexamethasone, luminescence, overnight; MG213 cells expressing E1A, Rb sequestered; DMSO wells 0%, reference activator 100%. activation, % at 9.1 µM. 30% of 3,500 active. AID 652260;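 active means activation above its plate's cutoff, the mean activation of tested wells plus 3 SD, cut at about 7.9% in these data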
GAL4-VP16 Luc – counter-screen for SMARCA2 activators: GAL4-VP16 luciferase reporter activation; activation, % at 9.1 µM; 41% of 3,500 active; shares compounds with SMARCA2 act; HEK293 GAL4-VP16 pG5luc reporter, luciferase luminescence; scaled: DMSO wells 0%, SAHA wells 100%; AID 686939;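 active means activation above the solvent-only control well mean plus 3 SD, averaged across control plates, cut at about 5.2% in these data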
* hit, by the source's call. Rows were chosen to be rich in hits. Some 4.8% of all compounds tested hit in one or more screens of this group.

Screening O=C1CSC(c2cccc([N+](=O)[O-])c2)N1CCc1ccccc1 (configuration not stated) returned ssDAF-12 act -1.6, SMARCA2 act -1.4, DAX1 inh-1 -0.4, DAX1 inh-2 0.1, hcDAF12 agonist -2.1 and hgDAF12 agonist -0.4.
Screening O=C(NCc1cccs1)c1cccnc1Cl returned ssDAF-12 act -0.7, SMARCA2 act 10.7*, DAX1 inh-1 -0.2, DAX1 inh-2 0.7, hcDAF12 agonist -2.1, hgDAF12 agonist 1.0, SMARCA2 conf 0.0 and GAL4-VP16 Luc 0.1.
Cc1c(C(=O)Nc2ccc(Oc3ccccc3)cc2)sc2nc3n(c(=O)c12)CCC3 was read as ssDAF-12 act -2.0, SMARCA2 act -1.3, DAX1 inh-1 -1.5, DAX1 inh-2 -2.8, hcDAF12 agonist -3.1 and hgDAF12 agonist -2.6.
For CC(=O)c1cnc2cc(-c3ccc(C)cc3)nn2c1C the results were ssDAF-12 act -0.1, SMARCA2 act 10.3*, DAX1 inh-1 3.3, DAX1 inh-2 2.1, hcDAF12 agonist 4.8, hgDAF12 agonist 8.2, SMARCA2 conf 3.0 and GAL4-VP16 Luc 9.9*.
O=C(Cn1cncn1)N/N=C/c1cccc(Cl)c1 was read as ssDAF-12 act -0.7, SMARCA2 act 8.3*, DAX1 inh-1 0.2, DAX1 inh-2 2.0, hcDAF12 agonist -1.7, hgDAF12 agonist -1.6, SMARCA2 conf 0.7 and GAL4-VP16 Luc -1.0.
For Cc1ccc(NCCC(=O)c2cccc([N+](=O)[O-])c2)cc1 the results were ssDAF-12 act -0.8, SMARCA2 act 9.4*, DAX1 inh-1 -0.1, DAX1 inh-2 -0.5, hcDAF12 agonist 0.6, hgDAF12 agonist 3.6, SMARCA2 conf 8.0* and GAL4-VP16 Luc 1.4.
`O=C(O)c1ccc(N/N=C/c2cc3c(cc2[N+](=O)[O-])OCO3)cc1` gave ssDAF-12 act -1.3, SMARCA2 act 3.0, DAX1 inh-1 -1.3, DAX1 inh-2 -1.0, hcDAF12 agonist -2.7 and hgDAF12 agonist -0.1.
For COc1ccc(CCNC(=O)CS(=O)Cc2nc(-c3ccc(C)cc3)oc2C)cc1OC (configuration not stated) the results were ssDAF-12 act -1.6, SMARCA2 act -0.1, DAX1 inh-1 1.3, DAX1 inh-2 0.2, hcDAF12 agonist -0.5 and hgDAF12 agonist 0.6.
`O=C(NC1CCCC1)[C@@H]1CSC2c3ccccc3C(=O)N21` (some centres not stated) gave ssDAF-12 act -1.1, SMARCA2 act 0.9, DAX1 inh-1 -0.9, DAX1 inh-2 -0.2, hcDAF12 agonist -0.2 and hgDAF12 agonist -0.5.
COCC1CCN(C(=O)c2cc(COc3ccc4c(c3)CCCC4)on2)C1 (configuration not stated) was read as ssDAF-12 act -0.9, SMARCA2 act -0.7, DAX1 inh-1 -0.6, DAX1 inh-2 -1.1, hcDAF12 agonist -2.2 and hgDAF12 agonist -0.9.
Screening CCn1cc(Br)c(C(=O)Nc2cccc(SC)c2)n1 returned ssDAF-12 act -1.1, SMARCA2 act 8.0*, DAX1 inh-1 -0.2, DAX1 inh-2 0.2, hcDAF12 agonist 2.1, hgDAF12 agonist 6.5, SMARCA2 conf 4.1 and GAL4-VP16 Luc 3.6.
`Fc1cccc(-c2cc3nc4c(c(N5CCOCC5)n3n2)CCCC4)c1` gave ssDAF-12 act -0.5, SMARCA2 act 9.4*, DAX1 inh-1 2.3, DAX1 inh-2 1.2, hcDAF12 agonist 0.9, hgDAF12 agonist 5.0, SMARCA2 conf 5.3 and GAL4-VP16 Luc 0.5.
For O=S(=O)([N-]c1nc2ccccc2nc1-n1cc[n+](Cc2ccccc2)c1)c1ccc(Br)cc1 the results were ssDAF-12 act -1.0, SMARCA2 act 10.6*, DAX1 inh-1 0.2, hcDAF12 agonist -0.5, hgDAF12 agonist 0.7, SMARCA2 conf 3.0 and GAL4-VP16 Luc 0.5.
COc1ccc(C(=O)Nc2nc3ccccc3[nH]2)cc1OC was read as ssDAF-12 act -0.6, SMARCA2 act 10.5*, DAX1 inh-1 2.0, DAX1 inh-2 -0.1, hcDAF12 agonist 1.7, hgDAF12 agonist 7.3, SMARCA2 conf 6.1 and GAL4-VP16 Luc 10.2*.
For Cc1nn(C)cc1CNC(=O)Nc1ccc(Cl)c(Cl)c1 the results were ssDAF-12 act -0.6, SMARCA2 act 8.0*, DAX1 inh-1 0.9, DAX1 inh-2 0.7, hcDAF12 agonist -0.6, hgDAF12 agonist 7.3, SMARCA2 conf 6.6 and GAL4-VP16 Luc 6.9*.
CCOC(=O)c1nc(S(C)(=O)=O)ncc1Cl was read as ssDAF-12 act -1.3, SMARCA2 act 33.5*, DAX1 inh-1 0.4, DAX1 inh-2 0.2, hcDAF12 agonist -0.3, hgDAF12 agonist -0.6, SMARCA2 conf -1.5 and GAL4-VP16 Luc 4.2.
For O=C(Nc1ccccc1Cl)c1ccc([N+](=O)[O-])o1 the results were ssDAF-12 act -1.6, SMARCA2 act 9.0*, DAX1 inh-1 -1.8, DAX1 inh-2 -1.0, hcDAF12 agonist -2.4, hgDAF12 agonist -4.5, SMARCA2 conf 17.5* and GAL4-VP16 Luc 2.6.
Screening CCCc1nc2c(C)cc(Br)cn2c1Cc1cccc(Cl)c1 returned ssDAF-12 act 0.7, SMARCA2 act 3.7, DAX1 inh-1 0.6, hcDAF12 agonist 4.6 and hgDAF12 agonist 0.8.
CCC(=O)Nc1cccc(NC(=S)NC(=O)c2cccs2)c1 was read as ssDAF-12 act -0.6, SMARCA2 act 11.1*, DAX1 inh-1 1.7, DAX1 inh-2 1.7, hcDAF12 agonist 1.9, hgDAF12 agonist 3.6, SMARCA2 conf 4.5 and GAL4-VP16 Luc 9.4*.
Screening O=C(Nc1ccncc1)C1COc2ccccc2O1 (configuration not stated) returned ssDAF-12 act -1.2, SMARCA2 act -0.7, DAX1 inh-1 0.1, DAX1 inh-2 -0.6, hcDAF12 agonist -1.1 and hgDAF12 agonist -2.5.
Screening Cc1cc2oc(=O)c3c(c2cc1OC(=O)c1ccco1)CCCC3 returned ssDAF-12 act -0.3, SMARCA2 act 1.1, DAX1 inh-1 -0.1, DAX1 inh-2 -1.0, hcDAF12 agonist -1.9 and hgDAF12 agonist -1.3.
`O=C(Nc1ccccc1)c1nccn1Cc1ccc(F)cc1` gave ssDAF-12 act -0.4, SMARCA2 act 9.9*, DAX1 inh-1 0.8, DAX1 inh-2 1.5, hcDAF12 agonist 0.4, hgDAF12 agonist 3.3, SMARCA2 conf 3.5 and GAL4-VP16 Luc 3.0.
CC(=O)OCc1ccccc1Sc1ccccc1C(=O)NCc1ccccc1 was read as ssDAF-12 act -0.7, SMARCA2 act 10.4*, DAX1 inh-1 1.6, DAX1 inh-2 1.5, hcDAF12 agonist 1.0, hgDAF12 agonist 4.8, SMARCA2 conf 1.3 and GAL4-VP16 Luc 0.5.

High-throughput results deposited in PubChem by The Scripps Research Institute Molecular Screening Center.
